From PubChem BioAssay (NCI)
About 79,000 compounds went through this panel and 15% of them were active in at least one assay; those are over-represented in the sample as a whole. Active and inactive are the calls of the source. No stated cut-off is given here; in the data, active means growth inhibition above about 70%; inactive means the rest.

Experiments:
[1] = NCI Yeast Anticancer Drug Screen. Data for the rad50 strain (AID 155);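 further: 0% = growth of vehicle-only cultures of the same strain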; details: S. cerevisiae rad50 strain growth inhibition, stronger effect = higher value; at 50.0 µM unless noted
Summary of the method: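 Inhibition values express reduced yeast growth in compound-treated cultures relative to vehicle-treated controls.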

[2] = NCI Yeast Anticancer Drug Screen. Data for the mec2-1 strain (AID 157); details: S. cerevisiae mec2-1 strain, stronger effect = higher value; at 50.0 µM unless noted
Summary of the method: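 Yeast mec2-1 mutant treated with compound. Readout: growth inhibition vs vehicle controls.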

[3] = NCI Yeast Anticancer Drug Screen. Data for the sgs1 mgt1 strain (AID 161);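 further: 0% = growth of cultures given vehicle only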; details: S. cerevisiae sgs1 mgt1 strain, stronger effect = higher value; at 50.0 µM unless noted
Summary of the method: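 Test agents were incubated with a DNA-repair-mutant yeast strain. Growth was then read and compared against vehicle-treated controls.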

[4] = NCI Yeast Anticancer Drug Screen. Data for the cln2 rad14 strain (AID 165);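 further: 0% = growth equal to vehicle treated cultures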; details: S. cerevisiae cln2 rad14 strain, stronger effect = higher value; at 50.0 µM unless noted
Summary of the method: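 cln2 rad14 yeast strain; compound exposure; growth inhibition read vs vehicle controls.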

[5] = NCI Yeast Anticancer Drug Screen. Data for the bub3 strain (AID 167); details: S. cerevisiae bub3 mutant strain, stronger effect = higher value; at 50.0 µM unless noted
Summary of the method: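 Steps: expose the mutant yeast strain to compound; grow alongside vehicle-treated cultures; measure growth; express inhibition against the vehicle cultures.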

[6] = NCI Yeast Anticancer Drug Screen. Data for the mlh1 rad18 strain (AID 175); details: S. cerevisiae mlh1 rad18 strain growth inhibition, stronger effect = higher value; at 50.0 µM unless noted
Summary of the method: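 Yeast w/ defined DNA-repair lesions; compound exposure; growth vs vehicle controls → % inhibition.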

Measured: growth inhibition

O=C(O)CCSCCC(=O)O
inactive: [1] -22.8% | [2] -2.5% | [3] -29.4% | [4] -48.4% | [5] -13.6% | [6] 22.4%

O=C(c1ccc(Cl)cc1)N1CCC(CCCc2ccccc2)CC1
inactive: [1] -2.2% | [2] 3.45% | [3] -4.3% | [4] 5.05% | [5] 12.8% | [6] -3.2%

CCCCCCCCCCCCCCCCCCNC(=S)N/N=C/c1ccccc1[N+](=O)[O-]
inactive: [1] -17.1% | [2] 2.75% | [3] -20.1% | [4] 4.95% | [5] -13.1% | [6] -7.65%

CCCCCCCCCCCCN1CCCC(O)C1 (centres undefined)
inactive: [1] 66.8% | [2] 60.8% | [4] 56.4%
active: [3] 74.4% | [5] 70.6% | [6] 78.1%
